CF NFkB inh = inhibitors of PAF-induced NF-kB signaling, primary screen, cell-based, GFP fluorescence, uHTS | KKLEB NF-kB-GFP reporter, GFP fluorescence overnight | inhibition, % at 5 µM | 0.86% of 360,000 active | AID 588850, 2011;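 active means at least 50% inhibition at 5 µM, scaled per plate between neutral and stimulator controls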;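 further: PAF is a Pseudomonas aeruginosa culture filtrate used as stimulus; plate controls were PAF-stimulated DMSO wells for no effect and unstimulated DMSO wells for full effect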
PPC-1+TRAIL kill = compounds killing PPC-1 cancer cells with TRAIL present, primary screen, TRAIL potentiator project, ATPLite luminescence, uHTS; AID 1443, 2008; cell killing (% activity), % at 4 µM or 5 µM; 0.41% of 220,000 active; PPC-1 cells + TRAIL, ATPLite viability luminescence;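 active means cell killing above 50% in the first pass at 4 µM, then a duplicate retest at 5 µM averaging 50% or more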;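 further: plate controls were cells with TRAIL plus DMSO for no effect and medium-only wells lacking cells for full effect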
KKLEB tox = cytotoxicity in KKLEB CF airway cells, primary screen, cytotoxicity control for CF NF-kB inhibitor project, cell-based, uHTS, fluorescence assay plates. activity change (cytotoxicity), % at 5 µM. 0.36% of 360,000 active. AID 602141, 2011. KKLEB CF airway cells viability, ATPlite luminescence, overnight; active compounds read low; cells stimulated with P. aeruginosa culture filtrate;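 active means corrected activity change at or below -50% at 5 µM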
hiPSC survival = enhancers of single-cell hiPSC survival, primary screen, ATPlite luminescence | AID 602274, 2012 | survival enhancement, % at 20 µM | 100% = ROCK inhibitor wells, 0% = DMSO | 0.044% of 360,000 active; in the data active means survival enhancement above about 18%;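 further: cells exposed to compounds for 16 hours before the ATP read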
HIF-2a block = HIF-2a reporter inhibitors, primary screen, luminescence, 786-0 RCC cells; 786-0 RCC cells HIF-2a reporter, luciferase luminescence, overnight; 0.72% of 360,000 active; AID 624352, 2012; inhibition, % at 18.8 µM;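 active means inhibition of the luminescence signal of 40% or more relative to plate controls, in a single-dose primary screen at 18.75 µM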
C8 TRAIL sens = viability loss with TRAIL in NB7+C8 cells, primary screen, TRAIL sensitizer project, cell-based, ATPlite luminescence. inhibition (viability loss, TRAIL sensitization), % at 10 µM. 1% of 360,000 active. AID 624354, 2012;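 active means compounds causing at least 50% loss of cell viability in the single-dose screen, relative to plate controls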
Mdm2 MdmX conf = retested Mdm2-MdmX interaction blockers, confirmation, cell-based, luminescence, single concentration, set 2; SaOS-2 split-luciferase Mdm2/MdmX complementation; 99% of 740 active; shares compounds with HIF-2a block; AID 504601, 2011; inhibition, % at 8 µM;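 active means mean inhibition of the luminescence signal across two replicates at or above 26 percent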
Target sequence (O15151 whole entry, looked up): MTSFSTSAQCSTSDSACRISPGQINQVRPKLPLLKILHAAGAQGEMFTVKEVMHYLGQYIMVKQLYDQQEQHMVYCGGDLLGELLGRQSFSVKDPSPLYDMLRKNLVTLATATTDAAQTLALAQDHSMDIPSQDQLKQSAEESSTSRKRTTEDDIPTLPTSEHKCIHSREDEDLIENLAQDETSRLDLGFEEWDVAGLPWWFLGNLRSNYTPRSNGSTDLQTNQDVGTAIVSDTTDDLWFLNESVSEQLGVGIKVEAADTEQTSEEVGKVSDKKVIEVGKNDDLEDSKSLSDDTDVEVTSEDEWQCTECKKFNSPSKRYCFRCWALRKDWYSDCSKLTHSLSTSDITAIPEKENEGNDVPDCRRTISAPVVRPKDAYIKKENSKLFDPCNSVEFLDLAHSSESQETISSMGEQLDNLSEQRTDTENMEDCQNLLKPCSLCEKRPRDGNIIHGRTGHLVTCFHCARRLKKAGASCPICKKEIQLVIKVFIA
Target sequence (Q00987 whole entry, looked up): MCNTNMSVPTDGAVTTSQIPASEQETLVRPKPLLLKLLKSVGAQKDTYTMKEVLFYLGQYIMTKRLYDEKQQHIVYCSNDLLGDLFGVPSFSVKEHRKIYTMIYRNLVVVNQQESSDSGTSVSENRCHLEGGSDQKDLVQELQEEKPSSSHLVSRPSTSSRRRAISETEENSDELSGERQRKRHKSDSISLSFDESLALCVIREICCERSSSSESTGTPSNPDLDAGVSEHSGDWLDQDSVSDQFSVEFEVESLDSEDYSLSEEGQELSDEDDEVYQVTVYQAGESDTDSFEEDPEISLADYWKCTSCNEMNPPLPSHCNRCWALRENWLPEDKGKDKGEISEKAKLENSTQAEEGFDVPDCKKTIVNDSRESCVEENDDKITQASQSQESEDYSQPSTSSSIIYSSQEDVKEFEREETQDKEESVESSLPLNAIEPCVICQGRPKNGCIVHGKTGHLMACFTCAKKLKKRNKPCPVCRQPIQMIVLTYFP
HIF-2a inh conf = HIF-2a reporter inhibitor retest, confirmation, luminescence, 786-0 RCC cells; shares compounds with HIF-2a block; HIF-2a luciferase reporter luminescence, overnight; inhibition, % at 18.8 µM; 56% of 1,800 active;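 active means mean inhibition across four replicates of at least 40 percent at the single tested concentration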
HIF-1a cs = HIF-1a luciferase reporter signal reduction – MiaPaCa-2 cells, single concentration, counter-screen for HIF-2a inhibitor project, confirmation; shares compounds with HIF-2a block; 72% of 1,800 active; MiaPaCa-2 HIF-1a luciferase reporter, desferoxamine, overnight; inhibition, % at 18.8 µM;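 active means mean inhibition of the reporter signal across four replicates at the single tested dose of 50% or more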
* marks the source's active call; other numbers are inactive results; . = no result shown. The list is not random: actives were taken first. Their share in the collection is about 2.2%.

SMILES	CF NFkB inh	PPC-1+TRAIL kill	KKLEB tox	hiPSC survival	HIF-2a block	C8 TRAIL sens	HIF-2a inh conf	HIF-1a cs	others
CCOc1ccccc1NC(=O)c1nc(S(=O)(=O)Cc2cccc(C)c2)ncc1Cl	87*	.	-102*	5	90*	93*	86*	103*	Mdm2 MdmX conf=102*
CCOC(=O)c1ccc(N2N=C(C)/C(=C/C=C/c3ccco3)C2=O)cc1	-38	17	12	-2	-4	-4	.	.
CCn1c(=S)sc2c(=O)n(CC(=O)Nc3cccc(Cl)c3)c(C)nc21	10	.	19	0	11	-8	.	.
CCC[C@H](CN[C@@H](CNC)[C@H](C)CC)NCCc1cc(C(F)(F)F)cc(C(F)(F)F)c1	13	.	-49	-5	12	88*	.	.	Mdm2 MdmX conf=103*
O=C(CNC(=O)c1ccc(Cl)cc1)NC(CO)c1ccccc1 (configuration not stated)	-12	.	5	0	8	-3	.	.
COc1cc(/C=N/NC(=O)c2ccc(F)cc2)ccc1OC(=O)c1ccco1	18	27	-12	-1	-22	3	.	.
Cc1ccc(-c2nn(-c3ccccc3)cc2CO)cc1	-2	.	5	0	-217	-10	.	.
O=C(Nc1ccc(NC(=O)c2cccs2)cc1)c1ccc2c(c1)OCCO2	10	2	0	0	47*	3	45*	15
Cc1cc(F)ccc1S(=O)(=O)Nc1ccccc1C(=O)Nc1ccccc1-c1nc2ccccc2[nH]1	74*	17	-59*	0	3	26	.	.	Mdm2 MdmX conf=97*
CCCn1c(C)cc(C(=O)COC(=O)c2ccc[nH]c2=O)c1C	-5	15	-10	-2	42*	54*	36	14
CCOc1ccccc1/C=N/Nc1ccnc(=O)[nH]1	-9	.	14	1	6	1	.	.
CCn1c(C)cc(C(=O)CN2C(=O)c3ccccc3S2(=O)=O)c1C	18	.	12	-2	73*	34	88*	77*
O=C(NNC(=O)c1cnccn1)c1ccc(Cl)cc1	-6	14	12	-1	-31	22	.	.
Cc1cc(C(=O)COC(=O)c2ccccc2O)c(C)n1Cc1cccs1	13	-2	-44	-4	90*	90*	96*	97*
CC(C)(C)c1ccc(NC(=O)CN2C(=O)NC(C)(C3CC3)C2=O)cc1 (configuration not stated)	-1	.	3	0	-2	-9	.	.
CCOc1ccc(C(=O)CSCCC(=O)O)cc1	9	18	0	2	78*	-4	82*	61*
COc1ccc(C(=O)Nc2cccc3cccnc23)cc1OC	-31	11	4	-2	-203	-4	.	.
CN(C)CCCN(C(=O)c1cc2cc([N+](=O)[O-])ccc2s1)c1nc2cc3c(cc2s1)OCCO3	80*	.	-94*	0	76*	91*	29	104*
Cc1ccccc1OCC(=O)O/N=C(\N)Cc1cccs1	-26	.	7	1	-128	-20	.	.
Cc1cccc(/C=C/C(=O)c2ccc([N+](=O)[O-])o2)c1	90*	.	-35	-2	14	33	.	.	Mdm2 MdmX conf=103*
Cc1ccc(S(=O)(=O)N2CCOCC2)cc1NC(=O)c1cc(-c2ccccn2)nc2ccccc12	2	-9	9	0	95*	3	14	50
CCOC(=O)c1c(S(=O)(=O)NCC(=O)NCc2cccc(C)c2)c(C)n(C)c1C	-17	.	24	0	19	-4	.	.
CC(C)(C)c1ccc(/C=N/Nc2ccc(C(=O)O)cc2)cc1	18	0	-2	1	74*	17	76*	33
CC(=Cc1ccccc1)C=C1SC(=S)N(CCCC(=O)Nc2ccc(C(=O)O)cc2)C1=O	16	.	22	0	-23	1	.	.
CCN1C(=O)/C(=C\c2ccncc2)SC1=S	8	-2	5	0	9	6	.	.
SMILES	CF NFkB inh	PPC-1+TRAIL kill	KKLEB tox	hiPSC survival	HIF-2a block	C8 TRAIL sens	HIF-2a inh conf	HIF-1a cs	others
CC(C)CCN1C(=O)c2ccc(C(=O)NCC3CCCO3)cc2C1=O (configuration not stated)	6	7	0	-2	9	6	.	.
C/C(=N\NC(=S)Nc1cc(S(=O)(=O)N2CCOCC2)ccc1Cl)c1ccccc1F	15	9	0	5	70*	6	25	87*
C=CCNC(=O)NC(=O)COC(=O)[C@H](C)NS(=O)(=O)c1c(C)c(C)cc(C)c1C	-17	4	4	0	6	6	.	.
Fc1ccc(-n2nnc(-c3cccnc3)n2)cc1	-22	28	2	-1	-215	-1	.	.
CC1(C(=O)Nc2ccc3c(c2)OCO3)CCN1C(=O)c1ccco1 (configuration not stated)	8	.	-1	1	1	-20	.	.
COc1ccc(-c2csc3ncn(-c4cccc(C)c4)c(=O)c23)cc1OC	10	-4	-4	-1	41*	-6	2	2
CC(C)(C)c1ccc(Cn2nnc3c(=O)[nH]c(C4CCCN(C(=O)c5cccs5)C4)nc32)cc1 (configuration not stated)	-2	.	5	2	43*	-1	14	84*
C=C(CN(C)C)C(=O)c1ccc(OC2OC(COC(C)=O)C(OC(C)=O)C(OC(C)=O)C2OC(C)=O)cc1 (configuration not stated)	60*	.	-28	-4	89*	47	96*	105*
COc1ccc(/C=C2\SC(=S)N(CCCC(=O)Nc3ccc(O)cc3)C2=O)cc1	-24	5	5	0	45*	3	.	.	Mdm2 MdmX conf=103*
COc1ccccc1S(=O)(=O)c1ccccc1[N+](=O)[O-]	8	19	-16	-1	12	-19	.	.
CN(C)CCCNC(=O)/C(=C\c1ccc(-c2ccc(Br)cc2)o1)NC(=O)c1ccccc1	16	25	-70*	-2	41*	6	-8	106*
Cc1ccc(C(=O)Nc2ccc3ncccc3c2)cc1	-10	.	-64*	-1	43*	90*	51*	28
COc1cc2c(OC(C)=O)c3c(c(-c4ccc5c(c4)OCO5)c2cc1OC)C(=O)OC3	17	15	-35	1	-46	16	.	.	Mdm2 MdmX conf=88*
